DSG3 Ab inh = inhibitors of pemphigus antibody binding to DSG3, primary screen, biochemical, bead-based, flow cytometry, scFv-GFP; AID 588358, 2011; binding (percent of control), % at 10 µM; DSG3-coupled beads, scFv-anti-DSG3-GFP binding; active compounds read low; 0.48% of 310,000 active; Desmoglein-3 (Homo sapiens), P32926;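 active means binding more than 3 SD below its plate's average and above zero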;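 further: hits lower antibody fragment binding to DSG3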
Target sequence (P32926 whole entry, looked up, the tested form may be a part): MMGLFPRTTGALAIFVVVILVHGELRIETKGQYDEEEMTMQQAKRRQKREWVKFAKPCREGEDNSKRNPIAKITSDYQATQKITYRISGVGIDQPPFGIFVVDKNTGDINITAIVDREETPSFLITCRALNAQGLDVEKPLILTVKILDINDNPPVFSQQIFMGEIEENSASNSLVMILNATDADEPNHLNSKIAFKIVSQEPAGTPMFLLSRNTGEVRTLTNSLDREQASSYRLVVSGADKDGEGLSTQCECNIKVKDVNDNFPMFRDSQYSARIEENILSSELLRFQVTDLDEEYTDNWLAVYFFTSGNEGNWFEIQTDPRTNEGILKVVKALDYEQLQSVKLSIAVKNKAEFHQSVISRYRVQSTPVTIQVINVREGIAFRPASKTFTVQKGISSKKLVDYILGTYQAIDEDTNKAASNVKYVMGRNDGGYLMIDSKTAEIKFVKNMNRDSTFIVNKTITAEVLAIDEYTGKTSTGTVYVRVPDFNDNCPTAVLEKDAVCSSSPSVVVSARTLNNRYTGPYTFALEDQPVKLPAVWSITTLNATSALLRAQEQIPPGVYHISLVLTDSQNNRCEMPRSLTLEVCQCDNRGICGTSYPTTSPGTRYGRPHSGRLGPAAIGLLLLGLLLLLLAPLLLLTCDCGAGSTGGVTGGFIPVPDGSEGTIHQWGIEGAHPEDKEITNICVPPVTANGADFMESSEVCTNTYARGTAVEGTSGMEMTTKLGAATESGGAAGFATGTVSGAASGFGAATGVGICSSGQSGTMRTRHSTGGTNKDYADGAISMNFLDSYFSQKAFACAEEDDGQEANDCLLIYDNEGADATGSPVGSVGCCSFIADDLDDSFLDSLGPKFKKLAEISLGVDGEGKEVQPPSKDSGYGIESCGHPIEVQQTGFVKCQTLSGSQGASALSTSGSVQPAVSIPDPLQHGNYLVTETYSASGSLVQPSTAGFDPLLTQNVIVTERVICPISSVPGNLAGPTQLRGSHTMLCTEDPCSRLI
MPTP inh = mitochondrial permeability transition pore inhibitors, primary screen, biochemical, isolated mouse mitochondria, absorbance; Ca2+ swelling absorbance, 30 min; inhibition, % at 10 µM; 1.4% of 360,000 active; AID 602449, 2012;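 active means inhibition of 50% or more, scaled per plate between neutral and stimulator controls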;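 further: 0% = DMSO wells given calcium and 100% = 1 mM EGTA wells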
ADAM17 inh = ADAM17 inhibitors, primary screen, biochemical, QFRET; recombinant ADAM17, EDANS/DABCYL FRET peptide cleavage; inhibition, % at 6.95 µM; 0.83% of 370,000 active; AID 720648, 2013;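 active means inhibition above the mean of compounds lying between control limits plus 3 SD, set per campaign, cut at about 8.5% in these data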;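 further: 0% = DMSO-only wells as the low control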
rCAG binder = binders of r(CAG) RNA repeats, primary screen, biochemical, fluorescence. r(CAG) RNA repeat, TO-PRO-1 dye displacement fluorescence. inhibition, % at 3 µM. 1.3% of 370,000 active. AID 651821, 2012;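 active means inhibition above the plate cutoff, the mean of all test compounds on that plate plus 3 SD, cut at about 35% in these data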;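 further: 0% = DMSO alone and 100% = 100 µM mitoxantrone as full dye displacement; higher means more dye released from RNA so lower well fluorescence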
proKLK7 act = proKLK7 zymogen activators, primary screen, biochemical, fluorescence intensity; purified proKLK7, EDANS-DABCYL substrate fluorescence; 100% is mature enzyme control, 0% vehicle; activation, % at 7 µM; 0.9% of 370,000 active; AID 652039, 2013;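 active means activation above the mean of all tested compounds plus 3 SD, computed per campaign excluding outliers beyond control limits, cut at about 13% in these data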
ADAM10 inh = human ADAM10 inhibitors, primary screen, biochemical, QFRET, HTS | AID 720582, 2013 | recombinant ADAM10, EDANS/DABCYL FRET peptide cleavage, 3 h | 0.62% of 370,000 active | inhibition, % at 7 µM | Disintegrin and metalloproteinase domain-containing protein 10 (Homo sapiens), O14672;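 active means inhibition above a per-campaign cutoff equal to the mean of compounds falling between control-based bounds plus 3 SD, cut at about 20% in these data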;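 further: 0% = DMSO wells while the 100% control is not disclosed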
ADAM10 counter = ADAM10 inhibitors, counter-screen for ADAM17 exosite inhibitor project, biochemical, FRET, human ADAM10; shares compounds with ADAM17 inh; recombinant ADAM10, EDANS/DABCYL FRET peptide cleavage, 3 h; inhibition, % at 6.95 µM; 47% of 2,900 active; AID 743256, 2014;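 active means mean inhibition over the triplicate runs exceeds the activity threshold set in the earlier primary screen, cut at about 20% in these data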;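 further: 0% = DMSO wells and 100% = marimastat wells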
ADAM17 confirm = ADAM17 inhibitors, hit retest, confirmation, biochemical, QFRET peptide cleavage; inhibition, % at 6.95 µM; recombinant ADAM17, EDANS/DABCYL QFRET peptide cleavage; AID 743257, 2014; 65% of 2,900 active; shares compounds with ADAM17 inh;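 active means mean inhibition across replicates above the hit cutoff set in the primary screen, cut at about 8.5% in these data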;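 further: 0% = DMSO wells and 100% = marimastat wells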
Starred values were filed as active, the others as inactive. Shown are actives, neighbours in structure and some others; about 4.7% of the full set was active somewhere.

Results for CCOc1ccc(NC(=O)CN(C)C(=O)c2cn(-c3ccc(C)cc3)nc2-c2cccc(OC)c2)cc1OCC ?
MPTP inh: 0; ADAM17 inh: 14*; rCAG binder: 9; proKLK7 act: 0; ADAM10 inh: 9; ADAM10 counter: 34*; ADAM17 confirm: 18*

Results for O=[N+]([O-])c1ccc2nc(CCCc3nc4ccc([N+](=O)[O-])cc4[nH]3)[nH]c2c1 ?
DSG3 Ab inh: 98; MPTP inh: -1; ADAM17 inh: -1; rCAG binder: 0; proKLK7 act: 0; ADAM10 inh: 11

How did CCOc1ccc(OCCC(=O)OCC(=O)Nc2cc(S(=O)(=O)N3CCOCC3)ccc2OC)cc1 do in these assays?
DSG3 Ab inh: 101; MPTP inh: -2; ADAM17 inh: -7; rCAG binder: 6; proKLK7 act: 0; ADAM10 inh: -6

How did COc1ccc(C(=O)CCC(=O)N2CCN(c3cc(C)ccc3C)CC2)cc1 do in these assays?
MPTP inh: 0; ADAM17 inh: 0; rCAG binder: -9; proKLK7 act: 1; ADAM10 inh: 2

Results for CCc1ccc(C(C)NC(=O)/C(C#N)=C\c2cn[nH]c2-c2ccccc2)cc1 (stereo not given) ?
DSG3 Ab inh: 105; MPTP inh: 0; ADAM17 inh: 11*; rCAG binder: 2; proKLK7 act: 0; ADAM10 inh: 17; ADAM10 counter: 35*; ADAM17 confirm: 17*

What do the screens show for `COc1ccc(-c2c[n+](CC(=O)OC3CC(C)CCC3C(C)C)c3n2CCC3)cc1` (stereo not given)?
DSG3 Ab inh: 112; MPTP inh: 0; ADAM17 inh: -1; rCAG binder: 11; proKLK7 act: 0; ADAM10 inh: 3

How did O=C(COc1ccccc1Br)N1CCN(C(=O)c2cccs2)CC1 do in these assays?
DSG3 Ab inh: 101; MPTP inh: 0; ADAM17 inh: 8.8*; rCAG binder: 1; proKLK7 act: 0; ADAM10 inh: 7; ADAM10 counter: 13; ADAM17 confirm: 9.3*

Results for COC(=O)[C@]12C[C@H](CC(=O)NCC3CCCCC3)C(=O)N(Cc3ccc4c(c3)OCO4)C1=C[C@H](C(C)(C)C)O[C@@H]2C ?
ADAM17 inh: 3; rCAG binder: 1; proKLK7 act: 0; ADAM10 inh: 3

How did O=Nc1c(O)ccc2cc(S(=O)(=O)O)ccc12 do in these assays?
DSG3 Ab inh: 108; MPTP inh: 0

Results for Cc1cccc(N2CCN(C(=O)c3ccc(CS(=O)Cc4ccc(Cl)cc4)o3)CC2)c1C (stereo not given) ?
DSG3 Ab inh: 98; MPTP inh: 0; ADAM17 inh: 11*; rCAG binder: 1; proKLK7 act: 0; ADAM10 inh: 19; ADAM10 counter: 18; ADAM17 confirm: 12*

What do the screens show for `CCCOc1ccc(F)cc1-c1cc(C(=O)NCc2cccc(C(F)(F)F)c2)[nH]n1`?
MPTP inh: 12; ADAM17 inh: 9.7*; rCAG binder: 0; proKLK7 act: 0; ADAM10 inh: 15; ADAM10 counter: 22*; ADAM17 confirm: 15*

Results for O=S(=O)(NCCC(c1ccc(F)cc1)c1ccco1)c1ccccc1 (stereo not given) ?
DSG3 Ab inh: 103; MPTP inh: 5; ADAM17 inh: 13*; rCAG binder: 2; proKLK7 act: 0; ADAM10 inh: 15; ADAM10 counter: 18; ADAM17 confirm: 11*

Results for CS(=O)(=O)c1ccc(Cl)c(NC(=O)CN2CCN(C(=O)c3cccs3)CC2)c1 ?
DSG3 Ab inh: 92; MPTP inh: -1; ADAM17 inh: -1; rCAG binder: 1; proKLK7 act: -1; ADAM10 inh: -2

What do the screens show for `COc1ccc(NS(=O)(=O)c2ccc(O)c(C(=O)OCC(=O)NC(C)C3CC4CCC3C4)c2)cc1` (stereo not given)?
MPTP inh: 0; ADAM17 inh: -6; rCAG binder: 6; proKLK7 act: 0; ADAM10 inh: -5

What do the screens show for `O=C(c1ccccc1Cl)N1N=C(c2cccs2)CC1c1cccc(O)c1` (stereo not given)?
DSG3 Ab inh: 102; MPTP inh: -3; ADAM17 inh: 9.0*; rCAG binder: 4; proKLK7 act: 1; ADAM10 inh: 11; ADAM10 counter: 3; ADAM17 confirm: 3

What do the screens show for `O=C(COc1ccc(Cl)cc1Cl)NCCCCc1ccccc1`?
DSG3 Ab inh: 95; MPTP inh: 1; ADAM17 inh: 18*; rCAG binder: -1; proKLK7 act: 0; ADAM10 inh: 17; ADAM10 counter: 31*; ADAM17 confirm: 13*

How did Cc1nn(CCCC(=O)Nc2cc(Oc3ccccc3)cc([N+](=O)[O-])c2)c(C)c1[N+](=O)[O-] do in these assays?
DSG3 Ab inh: 116; MPTP inh: 37; ADAM17 inh: 12*; rCAG binder: 10; proKLK7 act: 1; ADAM10 inh: 17; ADAM10 counter: 39*; ADAM17 confirm: 20*

How did O=C(c1ccc(COCC(F)(F)F)o1)N1CCCCCC1 do in these assays?
DSG3 Ab inh: 109; MPTP inh: -2; ADAM17 inh: 11*; rCAG binder: 0; proKLK7 act: 1; ADAM10 inh: 9; ADAM10 counter: -4; ADAM17 confirm: -2

Results for Cc1c(CCC(=O)NC2CC2)c(=O)oc2c(C)c(O)ccc12 ?
DSG3 Ab inh: 95; MPTP inh: 1

What do the screens show for `O=C1NC[C@H](Cc2ccc(O)cc2)N(C[C@@H]2CCCN2C[C@H](Cc2ccc(O)cc2)N2C[C@H](Cc3ccccc3)N(CCc3ccccc3)C(=O)C2=O)C1=O`?
MPTP inh: -2; ADAM17 inh: 10*; rCAG binder: 8; proKLK7 act: 0; ADAM10 inh: 8; ADAM10 counter: -4; ADAM17 confirm: 2

Screening data (PubChem)
